# PubChem BioAssay AID1851 (National Center for Advancing Translational Sciences (NCATS), 2009)
# Values joined by “and” are separate entries in the source; they are usually repeats but may differ in a detail not shown here. Equal values may be shown once. In all, about 16,000 compounds went through this assay and about 5,700 (36%) were called active. Not shown: some 24% with an inconclusive outcome. Some of the results follow. A number with no mark means an inactive call. The call rests on the fitted dose curve; in most records, active means well fitted curve in the direction sought with a large enough effect; inconclusive means small, poorly fitted or top-dose-only effect, or effect the other way; inactive means no such curve, though single readings can be large or run the other way.
# Target: Cytochrome P450 1A2 (Homo sapiens) (UniProt P05177)
# Experiment: Cytochrome panel assay with activity outcomes
# Conditions: recombinant CYP, pro-luciferin dealkylation, luminescence, p450-cyp1a2; series mostly up to 57.1 µM; activity, negative = inhibition: at the top concentration
# On the % scale 0 is the no-effect control and ±100 the full control effect.
# Sequence of Cytochrome P450 1A2 (Homo sapiens) (P05177 whole entry, looked up): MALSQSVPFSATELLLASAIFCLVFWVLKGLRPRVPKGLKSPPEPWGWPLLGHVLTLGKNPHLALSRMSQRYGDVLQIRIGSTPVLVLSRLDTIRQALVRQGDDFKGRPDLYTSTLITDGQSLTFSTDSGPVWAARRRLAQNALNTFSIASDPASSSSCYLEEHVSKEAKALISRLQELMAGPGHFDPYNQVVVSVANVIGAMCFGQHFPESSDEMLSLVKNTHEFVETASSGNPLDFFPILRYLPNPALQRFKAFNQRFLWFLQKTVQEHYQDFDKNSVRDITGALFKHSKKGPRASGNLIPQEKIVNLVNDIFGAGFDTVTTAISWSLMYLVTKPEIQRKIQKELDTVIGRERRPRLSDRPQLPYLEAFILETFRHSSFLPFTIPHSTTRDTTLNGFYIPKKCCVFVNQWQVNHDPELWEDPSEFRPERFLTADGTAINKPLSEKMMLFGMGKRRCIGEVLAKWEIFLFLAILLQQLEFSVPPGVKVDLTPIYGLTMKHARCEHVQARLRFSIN
Structure (SMILES),AC50,"activity, negative = inhibition"
COc1ccccc1NC(=O)Cn1cncc1-c1ccc([N+](=O)[O-])cc1,,-23.8%
O=C(Nc1ccccc1)c1cc([N+](=O)[O-])ccc1Cl,0.631 µM (active),
O=c1oc(-c2cccs2)nc2ccc(Br)cc12,2.51 µM (active),
Cc1cc(C)c(/C=C2/C(=O)Nc3ccccc32)[nH]1,0.794 µM (active),
CCCNC(=O)N1CCC(C(=O)c2ccc(F)cc2)CC1,,-5.51%
COc1ccc(NC(=O)/C(=C\c2cc(OC)c(OC)cc2[N+](=O)[O-])NC(=O)c2ccccc2)cc1,,9.17%
COC(=O)c1c(NC(=O)Cn2cc([N+](=O)[O-])cn2)sc2c1CCC2,1.26 µM (active),
CC(C)NCCOCCSc1ccc(Cl)cc1,5.01 µM (active),
O=C(c1ccco1)N1CCC2(CCN(Cc3nccs3)CC2)CC1,,-5.61%
O=C(c1ccco1)N1CCC2(CC1)CCN(c1ccccc1)CC2,,-19%
CS(=O)(=O)Nc1ccc(S(=O)(=O)N2CCOCC2)cc1,,20%
O=C1CCCCCC1C1(O)C(=O)Nc2ccc(Br)cc21 (centres undefined),,-18.8%
CC(C)(C)C(=O)NC(=S)NCCc1ccccc1,7.08 µM (active),
O=C(c1ccco1)N1CCC2(CCN(Cc3ccccc3)CC2)CC1,,0.0929%
O=c1cc(CN2CCN(c3ccc(F)cc3)CC2)c2cc3c(cc2o1)CCCC3,,-25.7%
COc1ccc(CNc2ccnc(-c3ccccc3C(F)(F)F)n2)c(OC)c1,15.8 µM (active),
CCC1CCCCN1Cc1cc(OC)c(O)c([N+](=O)[O-])c1 (centres undefined),,-1.7%
C=CCNC(=O)c1ccc(-c2nc(-c3ccc(Cl)c(Cl)c3)cs2)cc1,,-28.6%
Cc1cc(=O)[nH]c2ccccc12,15.8 µM (active),
COc1ccc(C(=O)N2CCC3(CC2)CN(Cc2ccc(C#N)cc2)C3)cc1,,-8.04%
Cc1ccc(-n2c(O)c(/C=N/n3cnnc3)c3ccccc3c2=O)cc1,17.8 µM (active),
CCC1CC(CSc2ncn[nH]2)OC1=O (centres undefined),,0.612%
Cc1nnc(SCc2nc(N)nc(Nc3ccccc3)n2)s1,4.47 µM (active),
CCOC(=O)C1=C[C@@]2(CC)CCCN3CCc4c(n1c1ccccc41)[C@H]32,inactive,

Structure (SMILES),AC50,"activity, negative = inhibition"
CCOC(=O)C1CCCN(C(=O)CSCc2ccccc2)C1 (centres undefined),,-15.5%
O=C(Nc1ccccc1)C(Cc1ccccc1)NC(=O)C12CC3CC(CC(C3)C1)C2 (centres undefined),,-0.717%
O=C1CC(N2CCN(CCc3ccccn3)CC2)C(=O)N1c1ccc(Cl)cc1 (centres undefined),,-11.7%
COC(=O)c1cnn(C(=O)c2ccccc2Br)c1N,8.91 µM (active),
Cc1cc(C)c(C)c(S(=O)(=O)ON2C(=O)c3ccccc3C2=O)c1C,28.2 µM (active),
CC(C)CC(=O)N1CCN(Cc2cccc(F)c2)CC1,,-7.54%
CN1CCN(c2ncc3ncc(=O)n(-c4ccccc4)c3n2)CC1,2.51 µM (active),
CS(=O)(=O)N1CCC2(CC1)CN(c1ccncc1)C2,,-0.451%
Cc1cc2ncn(/N=C/c3ccc([N+](=O)[O-])o3)c2cc1C,10 µM (active),
O=C(Nc1cccc(C(F)(F)F)c1)c1n[nH]c(Cn2cncn2)n1,0.126 µM (active),
CC(=O)N(/N=C/c1cccc(C)c1)c1nc(-c2ccc(Br)cc2)cs1,1.41 µM (active),
CCn1c(C)[n+](CCCS(=O)(=O)[O-])c2cc(Cl)c(Cl)cc21,,-7.03%
CC(C)OC(=O)c1nnn(-c2nonc2N)c1CSc1ccccn1,1.78 µM (active),
COc1ncc2ncc(=O)n(C)c2n1,12.6 µM (active),
COCCn1c(=O)c(-c2cc(F)cc(F)c2)nc2cnc(N3CCNCC3)nc21,6.31 µM (active),
CC(=NCCN1CCN(C(=S)Nc2ccccc2)CC1)C1=C(O)CC(C)(C)CC1=O,,-2.56%
COc1ccccc1S(=O)(=O)Nc1ccc(-c2nnc3n2CCCCC3)cc1,,0.614%
c1nc(NC2CC2)c2cc(-c3ccoc3)ccc2n1,0.794 µM (active),
C=CCn1c(Cc2ccc(OC)cc2)nnc1SCC(=O)c1cccc([N+](=O)[O-])c1,,-28.6%
N#Cc1nc(-c2ccc(OCc3ccccc3)cc2)oc1NCCN1CCOCC1,,-24.4%
c1ccc(SCc2nc3ccccc3[nH]2)cc1,11.2 µM (active),
CCOC(=O)C(C(=O)NCc1ccc(C)cc1)c1ncc(C(F)(F)F)cc1Cl (centres undefined),10 µM (active),
CCCC(=O)Nc1cccc(Oc2nc(C)cc(C)c2C#N)c1,5.01 µM (active),
COc1ccc(C(=O)c2ccccc2)cc1Br,10 µM (active),

Structure (SMILES),AC50,"activity, negative = inhibition"
Cn1c(=O)[nH]c(=O)c2c1nc(CN(Cc1ccccc1)Cc1ccccc1)n2CCN1CCOCC1,,2.25%
COc1ccc(C(=O)/C=C2/c3ccccc3CC(C)(C)N2C)cc1,15.8 µM (active),
CCOC(=O)c1[nH]c2cc(OC)c(OC)cc2c1NC(=O)c1nonc1C,1 µM (active),
COC(=O)c1sc2ncccc2c1OCc1c(Cl)cccc1Cl,0.158 µM (active),
Cc1c(NC(=O)C23CC4CC(CC(C)(C4)C2)C3)c(=O)n(-c2ccccc2)n1C,,-19.4%
COc1ccccc1CNc1cc(-c2c(C)noc2C)ncn1,5.01 µM (active),
COC(=O)c1ccccc1NC(=O)c1ccc(F)cc1,0.2 µM (active),
CC(=O)N[C@@H](CC(=O)O)C(=O)O,,-4.66% [at 25.6 µM]
CN[C@@H]1NC(=O)c2ccccc2N1Cc1ccc(F)cc1,,-7.56% [at 2.29 µM]
Cc1noc(C)c1C(=O)N1CCC2(CCCN(C(=O)Nc3ccccc3)C2)CC1,12.6 µM (active),
CC(C)(C)c1ccc(C(=O)NCCC(=O)NCc2ccco2)cc1,1.58 µM (active),
Cc1ccc(S(=O)(=O)/N=C2/NC(=O)/C(=C/c3cccnc3)S2)cc1,,-6.98%
C=CCNC(=O)c1ccc(Cn2c(=S)[nH]c3cc4c(cc3c2=O)OCO4)cc1,8.91 µM (active),
O=C(Cc1cccs1)N/N=C/C(Br)=C/c1ccccc1,5.01 µM (active),
Cc1cccc(CN(C)CCc2ccccn2)c1,,-8.65%
COc1ccc(C(=O)NCC(c2ccc(F)cc2)N2CCOCC2)cc1S(=O)(=O)N1CCCC1 (centres undefined),10 µM (active),
Cc1ccc(N2C(=O)c3n[nH]c(C)c3C2c2ccccn2)cc1 (centres undefined),,-2.91%
CC(C)=NOC[C@@H](O)[C@@H]1O[C@@H]2OC(C)(C)O[C@@H]2[C@H]1O,,-4.07% [at 11.4 µM]
N=C(N)CCNC(=O)[C@@H]1CCC(N)=N1,,-3.4% [at 2.29 µM]
Cc1ccc(OCCCC(=O)NCc2ccco2)cc1,14.1 µM (active),
COc1ccc(CONS(=O)(=O)c2ccc(NC(C)=O)cc2)cc1Cl,14.1 µM (active),
O=C(c1ccccc1)[C@@H]1O[C@H]1c1ccc(-c2ccccc2)cc1,6.31 µM (active),
C=CC[C@@H]1C=C[C@H](O/N=C(\C)CCN2CCc3nc(CC)c(CC)cc3C2)[C@H](CO)O1,,-3.35% [at 11.4 µM]
Fc1cccc(NC(=S)NCCCN2CCOCC2)c1,inactive,

Structure (SMILES),AC50,"activity, negative = inhibition"
O=C(/C=C\NCC(=O)c1ccccc1)c1ccccc1,5.01 µM (active),
O=c1c(-c2cccs2)nc2cnc(N3CCNCC3)nc2n1-c1ccccc1,2.51 µM (active),
O=C1c2ccccc2NC(c2ccc(Cl)cc2Cl)N1O (centres undefined),6.31 µM (active),
COc1ccccc1CNc1ncncc1-c1ccccc1C(F)(F)F,15.8 µM (active),
CC(C)(C)n1nc2c(c1NC(=O)c1ccc(S(=O)(=O)N3CCCCC3)cc1)CS(=O)C2 (centres undefined),,-29.6%
c1nc(NC2CCNCC2)c2cc(-c3ccc4c(c3)OCO4)ccc2n1,12.6 µM (active),
CSCC[C@@H]1NC(=O)C/C=C\[C@@H](C)COC(=O)[C@H](C)COC1=O,,-2.99% [at 11.4 µM]
C=CCOc1ccc2cccc(/C=N/NC(=O)c3cc4cc([N+](=O)[O-])ccc4s3)c2c1,2.24 µM (active),
COc1ccccc1-c1c(C(F)(F)F)oc2cc(OC(=O)c3cccc([N+](=O)[O-])c3C)ccc2c1=O,,-23.6%
Cn1ccc2cc3c(cc21)CCN3C(=O)Nc1cccnc1,25.1 nM (active) and 3.98 nM (active),
Clc1ccccc1NN(Cc1ccncc1)c1ccccc1Cl,5.01 µM (active),
CCC(C)NS(=O)(=O)c1ccc(OCC(=O)Nc2ccc3c(c2)OCCO3)cc1 (centres undefined),,-11.9%
COC(=O)c1c(NC(C)=O)sc(Cc2ccccc2)c1C,1.58 µM (active),
O=S(=O)(c1cnccc1N1CCN(/N=C/c2ccccc2)CC1)N1CCCCC1,,-18.1%
CSc1nc2ccccc2cc1/C=C(\C#N)c1cccc(C)c1,3.55 µM (active),
C=CCC(C(=O)OC)(C(=O)OC)c1ccc([N+](=O)[O-])cn1,,-1.25%
CC1CN(C(NC(=O)C(C)(C)C)C(Cl)(Cl)Cl)CC(C)O1 (centres undefined),,9.97%
CN1C2C=C(N(CCc3c[nH]c4ccccc34)C(=O)c3ccc(Cl)cc3)CC1CC2 (centres undefined),,14.6%
CC1=Nc2ccccc2/C1=C\c1nc(-c2ccc(C(F)(F)F)cc2)oc1O,0.891 µM (active),
COC(=O)Cn1cnc(=O)c(C#N)c1/C=C/N(C)C,,-9.35%
N[C@H](CCC(=O)N[C@H](CSN=O)C(=O)NCC(=O)O)C(=O)O,,-8.91%
Nc1ncnc2c([C@@H]3O[C@@H](CO)[C@H](O)[C@@H]3O)nsc12,,-16.8% [at 2.29 µM]
